TGFb inhibitor: inhibitors of TGF-b signaling | HepG2 CAGA-GFP TGF-b/SMAD3 reporter, GFP fluorescence, 18 h; TGF-beta stimulated, 500 pg/mL final | hit rate 1.2% among 410,000 | Potency, µM (series often up to 46.1 µM), without a hit: at the highest dose activity, negative = inhibition, usual class: inhibitors; further: potency means the concentration at half of the fitted maximal effect; on the % scale 0 is the no-effect control and ±100 the full control effect; nearly all actives have a fitted effect of over 65% in size
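Inhibition of TGF-beta-driven CAGA-GFP reporter expression in HEPG2 cells is measured by cellular GFP fluorescence after 18 h stimulation with 500 pg/mL recombinant TGF-beta in 1% FBS medium at 37 degrees C.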
S2 tox: viability counter-screen for ATXN expression inhibitors; S2 cells (HEK-293 line with an ATXN2-luciferase reporter) viability, CellTiter-Fluor protease fluorescence, 24 h; AID 651635; hit rate 0.49% among 400,000; Potency, µM (doses to about 56.7 µM), most hits filed as cytotoxic; further: potency means the concentration at half of the fitted maximal effect; nearly all actives have a fitted effect of over 40% in size
HepG2 tox: counter-screen for TGF-b inhibitors: cytotoxicity in HepG2 cells | hit rate 0.76% among 410,000 | HepG2 CAGA-GFP viability, ATP luminescence, 18 h | AID 588856 | Potency, µM (top dose mostly 46.1 µM), for inactives: at the highest dose activity change, negative = cytotoxicity, most hits filed as cytotoxic; further: potency means the concentration at half of the fitted maximal effect
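CellTiter-Glo luminescence gave cytotoxicity after 18 hours at 37 degrees C. The cells were HepG2 CAGA-GFP in 1% FBS DMEM, stimulated with 500 pg/mL TGF-beta after compound addition. %Activity was normalised to no-cell wells (complete cell-killing) and DMSO (no toxicity), and curves were fitted and classified.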
DRD3 antagonist: antagonists of human D3 dopamine receptor; AID 652054; max response, negative = inhibition, %; D3R cells, DiscoveRx beta-arrestin luminescence, antagonist mode; active compounds read low; P35462; hit rate 2.5% among 360,000; in the data active means max response below about -50%; inconclusive means no clear call, values can overlap the other calls; further: on the % scale 0 is the no-effect control and ±100 the full control effect
Target sequence (P35462 whole entry, looked up): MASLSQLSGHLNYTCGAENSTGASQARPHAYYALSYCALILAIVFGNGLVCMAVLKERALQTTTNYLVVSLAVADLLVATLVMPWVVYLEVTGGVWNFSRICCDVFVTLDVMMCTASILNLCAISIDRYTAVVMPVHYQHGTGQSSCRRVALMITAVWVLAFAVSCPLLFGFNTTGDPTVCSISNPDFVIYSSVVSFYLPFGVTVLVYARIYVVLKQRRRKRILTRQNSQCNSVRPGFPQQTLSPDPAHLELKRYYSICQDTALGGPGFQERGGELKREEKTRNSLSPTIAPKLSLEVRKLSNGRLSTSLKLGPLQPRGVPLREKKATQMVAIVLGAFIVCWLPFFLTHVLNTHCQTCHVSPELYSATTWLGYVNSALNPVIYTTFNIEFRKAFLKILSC
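Cells expressing the human receptor were seeded at 1500 cells/well, incubated overnight at 37 degrees C in 5% CO2, then exposed to library compounds with dopamine controls for 90 minutes at 37 degrees C before luminescent detection.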
DRD3 agonist: activates the human D3 dopamine receptor | D3R DiscoveRx beta-arrestin cells, luminescence, 90 min | max activation, % | hit rate 0.58% among 410,000; in the data active means max activation above about 30%; further: 0% is about no effect
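Agonist mode: compounds and dopamine controls were applied to plated cells for 90 min at 37 degrees C after an overnight attachment at 1500 cells/well. Luminescent read-out followed 30 - 60 minutes at room temperature with DiscoveRx detection reagent.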
ATXN2 expr inh: inhibitors of ATXN2 expression. HEK-293 ATXN2-luciferase reporter, luminescence, 24 h. hit rate 0.72% among 360,000. AID 1745845. Potency, µM (doses to about 57 µM), inactives show at the top dose activity change, negative = inhibition, usual class: inhibitors; further: potency means the concentration at half of the fitted maximal effect; on the % scale 0 is the no-effect control and ±100 the full control effect; nearly all actives have a fitted effect of over 55% in size
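ATXN2-luciferase reporter cells (luciferase flanked by upstream and downstream ATXN2 gene portions) were treated 24 h at 37 °C with compounds at up to 57 uM. SteadyGlo luminescence gave expression; GF-AFC fluorescence gave viability.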
Active calls of the source: *; ! = repeats disagree. In the library only some 4.8% were active in any assay of this set; here they are far more common. Unless noted, the call rests on the fitted dose curve; in most records, active means well fitted curve in the direction sought with a large enough effect; inconclusive means small, poorly fitted or top-dose-only effect, or another doubt; inactive means no such curve, though single readings can be large; an effect the other way counts as inactive or inconclusive.

For Cc1cccn2c(Nc3ccc4c(c3)OCCO4)c(-c3ccc(Br)o3)nc12 the results were TGFb inhibitor inconclusive, HepG2 tox -21.4%, DRD3 agonist 44.2* and ATXN2 expr inh inconclusive.
For O=C(C[C@H]1C[C@H](C(=O)N2CCOCC2)[C@@]2(CCC3CCCC3)c3[nH]c4ccc(Cl)cc4c3CCN2C1=O)NCCCn1ccnc1 the results were TGFb inhibitor 11.2µM*, HepG2 tox -82.3%, DRD3 antagonist 3.4, DRD3 agonist 4.4 and ATXN2 expr inh inconclusive.
CC(C)(C)CC(C)(C)N=C1Nc2ccc(Cl)cc2N[C@]12C[C@H]1CCCC(=O)N3CC[C@@H](C2)[C@@H]13 was read as TGFb inhibitor inconclusive and HepG2 tox 8.91µM*.
Screening COc1ccc(Nc2nc(C)cc(-c3cc(-c4ccccc4)on3)n2)cc1 returned TGFb inhibitor -3.1%, S2 tox inactive, HepG2 tox 1.6%, DRD3 antagonist 34.5, DRD3 agonist 51.5* and ATXN2 expr inh 0.8%.
COc1ccccc1N1CCN(Cc2cc3c(cc2Br)OCCO3)CC1 was read as TGFb inhibitor -12.8%, S2 tox inactive, HepG2 tox -3.2%, DRD3 antagonist -75.7*, DRD3 agonist -19.9 and ATXN2 expr inh -25.2%.
CSc1ccc(-c2nc3c(C)cccn3c2Nc2ccc3c(c2)OCCO3)cc1 was read as TGFb inhibitor 0.8%, S2 tox inconclusive, HepG2 tox -32.7%, DRD3 agonist 2.0 and ATXN2 expr inh -10.3%.
For CC1(Br)C(Sc2ccccc2[N+](=O)[O-])=Nc2ccccc21 (stereo not given) the results were S2 tox inconclusive, DRD3 antagonist -50.7*, DRD3 agonist -13.3 and ATXN2 expr inh -37.2%.
Cc1ccc(NC(=O)c2cccc3c(=O)c4c([nH]c23)CCCC4)c(C)c1 was read as TGFb inhibitor -3.7%, S2 tox inactive, HepG2 tox 8.7%, DRD3 agonist 2.9 and ATXN2 expr inh 172.5%.
For Cc1cc2c(c(-c3cnccn3)c1)OC(CNC(=O)c1cc(Cl)ccc1F)C2 (stereo not given) the results were S2 tox inactive.
Screening CCS(=O)(=O)CCSc1nc2ccccc2o1 returned TGFb inhibitor 9.4%, S2 tox inactive, HepG2 tox 1.5%, DRD3 antagonist -11.1, DRD3 agonist -1.8 and ATXN2 expr inh 7.2%.
Oc1c(Cl)cc(Cl)cc1/C=N/c1nc(-c2ccc(Cl)cc2)cs1 was read as TGFb inhibitor -12.7%, HepG2 tox -15.9%, DRD3 antagonist -82.0* and DRD3 agonist -12.3.
Screening O=C(NCc1nnnn1-c1ccccc1)c1ccc2ccccc2c1 returned TGFb inhibitor 2.8%, S2 tox inactive, HepG2 tox 0.0%, DRD3 antagonist -6.0 and DRD3 agonist 105.3*.
For CC(=O)SCC(CC(=O)c1ccc(C)cc1)C(=O)O (stereo not given) the results were S2 tox inactive, DRD3 agonist 11.5 and ATXN2 expr inh -1.2%.
`COC(=O)[C@H](C)NC(=O)Nc1cccc(Br)c1` gave TGFb inhibitor -0.8%, S2 tox inactive, HepG2 tox -12.3%, DRD3 antagonist 0.0, DRD3 agonist 84.2* and ATXN2 expr inh 21.4%.
`Cc1cccc(N2CCN(C(=O)C3CCN(C(=O)c4cc5sccc5n4C)CC3)CC2)c1C` gave TGFb inhibitor 11.2µM*, HepG2 tox -12.2% and DRD3 agonist 2.4.
Screening COc1cccc(CN2CCC(n3cc(C(=O)NC4CCCC4)nn3)CC2)c1O returned S2 tox inactive.
For Cc1c(C(=O)N(C)C)sc(NC(=O)c2cc([N+](=O)[O-])cc([N+](=O)[O-])c2)c1C#N the results were TGFb inhibitor -34.2%, S2 tox inactive, HepG2 tox -20.7%, DRD3 antagonist -91.2*, DRD3 agonist -3.5 and ATXN2 expr inh -8.2%.
For Cc1ccc(S(=O)(=O)c2cn(CC(=O)Nc3ccc4c(c3)OCO4)c3ccc(F)cc3c2=O)cc1 the results were TGFb inhibitor inconclusive, S2 tox inconclusive, HepG2 tox -3.8%, DRD3 agonist 0.0 and ATXN2 expr inh 2.4%.
CCOC(=O)Nc1ccc2c(c1)C(=NNC(N)=S)c1ccccc1-2 was read as TGFb inhibitor inconclusive, HepG2 tox 8.91µM*, DRD3 antagonist inconclusive, DRD3 agonist -10.2 and ATXN2 expr inh inconclusive.
Screening CC(C)c1ccc(NC(=O)CN2C(=O)c3cccc4cccc2c34)cc1 returned TGFb inhibitor inconclusive, HepG2 tox -1.1% and DRD3 agonist 6.6.
`CC(=O)Nc1cccc(NC(=O)c2ccccc2Cl)c1` gave TGFb inhibitor 4.8%, S2 tox inactive, HepG2 tox -9.4%, DRD3 antagonist -54.6*, DRD3 agonist -9.1 and ATXN2 expr inh 18.8%.
Screening COc1ccccc1NC(=O)CN1CCN(c2ccc(F)cc2)CC1 returned TGFb inhibitor -19.9%, S2 tox inactive, HepG2 tox -5.3%, DRD3 antagonist 3.8, DRD3 agonist 4.6 and ATXN2 expr inh -17.6%.
CCc1ccc(NC(=O)C2CCCN(S(=O)(=O)c3ccc(F)cc3)C2)cc1 (stereo not given) was read as TGFb inhibitor inconclusive, S2 tox inconclusive, HepG2 tox 0.8%, DRD3 agonist 2.1 and ATXN2 expr inh -25.2%.
Screening COc1ccc(C2CC(c3cccs3)=NN2C(=O)c2ccccc2)cc1OC (stereo not given) returned TGFb inhibitor 14.5%, S2 tox inconclusive, HepG2 tox -17.2%, DRD3 antagonist 10.1, DRD3 agonist -2.6 and ATXN2 expr inh -10.1%.
For C[C@H](CO)N1C[C@H](C)[C@@H](CN(C)C(=O)Nc2ccc(C(F)(F)F)cc2)Oc2c(NC(=O)Nc3ccc(C(F)(F)F)cc3)cccc2C1=O the results were TGFb inhibitor 14.1µM*, S2 tox 15.8µM*, HepG2 tox -114.0%, DRD3 antagonist 13.8, DRD3 agonist -13.3 and ATXN2 expr inh inconclusive.
For CCCCCCCC(=O)CC[C@@H]1[C@@H](C/C=C\CCCC(=O)OC(C)C)[C@@H](O)C[C@H]1O the results were S2 tox inconclusive and DRD3 agonist 22.1.
Screening CCOC(=O)c1ccc(N2C(=O)c3n[nH]c(-c4ccco4)c3C2c2cccc(O)c2)cc1 (stereo not given) returned TGFb inhibitor 12.6µM*, S2 tox inconclusive, HepG2 tox 22.4µM*, DRD3 agonist -8.1 and ATXN2 expr inh inconclusive.
